Measured values from PubChem BioAssay AID504406 (Broad Institute, 2011).
About 190 (0.059%) of roughly 320,000 compounds were called active. The sample holds actives, similar compounds and a random draw of the others, so the mix is not that of the screen. Rule as the data show it: active = inhibition above about 10% (passing the limit was not always enough); inconclusive = no clear call, values can overlap the other calls.

These compounds were tested against UDP-galactopyranose mutase (Mycobacterium tuberculosis (strain ATCC 25618 / H37Rv)) (UniProt P9WIQ1) (assay: blockers of Mtb UDP-galactopyranose mutase – biochemical, fluorescence polarization, single point, primary screen (AID 504406)). Conditions: purified UGM, fluorescence polarization probe displacement; at 10 µM; hits give high values.
UDP-galactopyranose mutase (Mycobacterium tuberculosis (strain ATCC 25618 / H37Rv)), sequence (P9WIQ1 whole entry, looked up): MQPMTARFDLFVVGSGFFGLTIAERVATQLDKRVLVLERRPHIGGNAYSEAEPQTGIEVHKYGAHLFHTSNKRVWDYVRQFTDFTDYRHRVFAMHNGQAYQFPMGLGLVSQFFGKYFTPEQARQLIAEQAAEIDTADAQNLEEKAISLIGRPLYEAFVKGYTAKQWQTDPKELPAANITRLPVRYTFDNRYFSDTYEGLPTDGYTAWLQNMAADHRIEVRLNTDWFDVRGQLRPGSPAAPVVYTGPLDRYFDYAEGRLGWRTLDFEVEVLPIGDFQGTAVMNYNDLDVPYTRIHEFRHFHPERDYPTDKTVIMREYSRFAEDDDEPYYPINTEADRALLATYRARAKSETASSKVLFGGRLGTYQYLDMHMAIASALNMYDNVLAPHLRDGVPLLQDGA
`Cc1ccc(NS(=O)(=O)c2ccc(F)cc2)nc1` was tested, and the inhibition was -0.636% (inactive).
For `COc1ccc(CNS(=O)(=O)c2ccc(NC(=O)N3CCCCC3)cc2)cc1`, the inhibition was 0.444% (inactive).
In the case of `N#Cc1c(N)nc2c3c(sc(=N)c2c1N)NC(=O)CC3c1ccccc1Cl` (stereo not drawn), the inhibition is reported as 2.45% (inactive).
In the case of `CC1CC(NC(=O)/C(C#N)=C/c2ccc[nH]2)CC(C)(C)C1` (stereo not drawn), the inhibition is reported as -0.655% (inactive).
`O=C(COC(=O)CCCSc1nc2ccccc2[nH]1)Nc1ccc(Oc2ccccc2)cc1` was tested, and the inhibition was -1.64% (inactive).
`COc1ccc(C(O)(C2CCCCC2)C(CN2CCCC2)c2ccccc2)cc1` (stereo not drawn) was tested, and the inhibition was 1.17% (inactive).
For `COCCCNC(NC(=O)c1ccc(C)cc1)C(Cl)(Cl)Cl` (stereo not drawn), the inhibition was -0.407% (inactive).
`COc1ccc(CNC(=O)C(=O)NCC2OCCN2C(=O)c2ccc(OC)cc2)cc1` (stereo not drawn) was tested, and the inhibition was -1.77% (inactive).
For `CCOC(=O)c1cc2c(ccn2C)n1CC(=O)N1CCC(C)CC1`, the inhibition was -2.05% (inactive).
With `CCCCN(C(=O)CCNC(=O)NC12CC3CC(CC(C3)C1)C2)c1c(N)n(CCCC)c(=O)[nH]c1=O` the inhibition was 3.96% (inactive).
`COc1cccc2cc(/C(C)=N/NC(=O)c3ccco3)oc12` was tested, and the inhibition was 1.34% (inactive).
In the case of `COc1ccc(CCN2C(=O)c3[nH]nc(-c4ccccc4O)c3C2c2ccc(C)cc2)cc1OC` (stereo not drawn), the inhibition is reported as 2.57% (inactive).
`O=C(Cc1ccccc1F)NC1CCSc2ccccc21` (stereo not drawn) was tested, and the inhibition was 1.04% (inactive).
For `CCN(Cc1ccncc1)C(=O)CCc1ccccc1`, the inhibition was -1.33% (inactive).
For `O=C(COc1cc(Cl)c(Cl)cc1Cl)NCCc1ccccn1`, the inhibition was 1.96% (inactive).
With `O=C(O)c1ccc(F)c(S(=O)(=O)Nc2ccccc2)c1` the inhibition was 2.67% (inactive).
For `COc1ccc([N+](=O)[O-])cc1NC(=O)c1ccc(N(Cc2ccccc2C)S(C)(=O)=O)cc1`, the inhibition was 0.0791% (inactive).
In the case of `CN1CCN(S(=O)(=O)c2cccc(C(=O)N3CCc4ccccc43)c2)CC1`, the inhibition is reported as 2.67% (inactive).
In the case of `COc1ccc2c(c1)c(=O)c(C(=O)c1ccc(Cl)cc1)cn2CC(=O)Nc1ccc(F)cc1`, the inhibition is reported as -1.48% (inactive).
With `CC(C)N1C(=S)SC(C)(C)C1n1oc(=O)n(-c2ccc(Cl)c(Cl)c2)c1=O` (stereo not drawn) the inhibition was -0.52% (inactive).
`C=CC[C@@H](CC(=O)NCCO)C(=O)N[C@H](C)COC(=O)[C@@H](CC=C)CC(=O)OC(C)(C)C` was tested, and the inhibition was -0.634% (inactive).
`Clc1ccc(-c2cc(C3CCNCC3)[nH]n2)c(Cl)c1` was tested, and the inhibition was 1.34% (inactive).
With `CCN(C(=O)COC(=O)CCC(=O)c1cccs1)C1CCCCC1` the inhibition was 0.798% (inactive).
`O=C(OCc1cc(=O)n2ccsc2n1)C1(c2ccc(Cl)cc2)CC1` was tested, and the inhibition was -0.701% (inactive).
With `COc1ccc(N2CCN(S(=O)(=O)CCNC(=O)C34CC5CC(CC(C5)C3)C4)CC2)cc1` the inhibition was -0.995% (inactive).
In the case of `Nc1ncc(CN2CCCC(C(=O)Nc3ccc(-c4ccco4)cc3)C2)cn1` (stereo not drawn), the inhibition is reported as -0.194% (inactive).
With `CC(=O)Nc1ccc(NC(=O)C2CCCN2S(=O)(=O)c2cccc(C(F)(F)F)c2)cc1` (stereo not drawn) the inhibition was -2.31% (inactive).
In the case of `O=C(CC1Oc2ccccc2NC1=O)NCCCN1CCN(Cc2ccccc2)CC1` (stereo not drawn), the inhibition is reported as -0.871% (inactive).
